Measured values reported in PubChem BioAssay (NCI).
The panel holds about 79,000 compounds, 15% with a hit somewhere; the sample as a whole holds those more often. Rule as the data show it: active = growth inhibition above about 70%; inactive = the rest.

How the values were obtained:
[1] = NCI Yeast Anticancer Drug Screen. Data for the rad50 strain (AID 155);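 also: 0% = growth of vehicle-only cultures of the same strain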; conditions: S. cerevisiae rad50 strain growth inhibition; at 50.0 µM; stronger effect = higher value
Outline: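 Compounds were tested on a yeast strain with an engineered DNA damage repair alteration; the reported value is growth inhibition normalised to vehicle treatment.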

[2] = NCI Yeast Anticancer Drug Screen. Data for the mec2-1 strain (AID 157); conditions: S. cerevisiae mec2-1 strain, at 50.0 µM, stronger effect = higher value
Outline: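 Vehicle-treated cultures served as reference for growth inhibition of compound-exposed mec2-1 yeast.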

[3] = NCI Yeast Anticancer Drug Screen. Data for the sgs1 mgt1 strain (AID 161);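 also: 0% = growth of cultures given vehicle only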; conditions: S. cerevisiae sgs1 mgt1 strain, at 50.0 µM, stronger effect = higher value
Outline: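 Inhibition of yeast growth, normalised to vehicle-treated controls, is reported for a strain bearing genetic alterations in DNA damage repair.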

[4] = NCI Yeast Anticancer Drug Screen. Data for the cln2 rad14 strain (AID 165);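 also: 0% = growth equal to vehicle treated cultures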; conditions: S. cerevisiae cln2 rad14 strain, at 50.0 µM, stronger effect = higher value
Outline: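 Each compound was tested on cln2 rad14 yeast. Inhibition of growth was calculated against vehicle-exposed controls.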

[5] = NCI Yeast Anticancer Drug Screen. Data for the bub3 strain (AID 167); conditions: S. cerevisiae bub3 mutant strain, at 50.0 µM, stronger effect = higher value
Outline: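 Growth of a checkpoint-deficient yeast mutant is measured after compound exposure. Values represent inhibition relative to vehicle.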

[6] = NCI Yeast Anticancer Drug Screen. Data for the mlh1 rad18 strain (AID 175); conditions: S. cerevisiae mlh1 rad18 strain growth inhibition; at 50.0 µM; stronger effect = higher value
Outline: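 Vehicle-treated cultures served as the reference for growth inhibition in a yeast strain carrying DNA damage repair alterations exposed to each compound.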

Measured: growth inhibition

CCC(C)(C)c1ccc(OCCCCNC(=O)c2ccc3ccccc3c2O)c(C(C)(C)CC)c1
inactive: [1] -7.65% | [2] 2.05% | [3] -14.2% | [4] -37.1% | [5] -18.2% | [6] 3.15%

CC(=O)N(C)Nc1ccccc1
inactive: [1] 2.45% | [2] -10.7% | [3] 17.9% | [4] -7.4% | [5] 19.7% | [6] -17.6%

CN(C)C1=CC(=S)NC2CCCCC12 (stereo not given)
inactive: [1] 4.1% | [2] -4.7% | [3] 10.6% | [4] 2.05% | [5] -10.1% | [6] 22.1%

Cc1ccc(NC(=O)C(=O)CC(=O)c2c(C)n([O-])c3ccccc3[n+]2=O)cc1
inactive: [1] 5.65% | [2] 6.95% | [3] -6.5% | [4] 16.4% | [5] -1.55% | [6] 17.4%

O=C1c2cc([N+](=O)[O-])ccc2-c2c(I)cccc21
inactive: [1] 4.25% | [2] 2.7% | [3] -5.35% | [4] 5.75% | [5] -9.25% | [6] -6.45%

N#CN(Cc1ccccc1)Cc1ccccc1
inactive: [1] -1.25% | [2] 23.7% | [3] 7.75% | [4] 0.6% | [5] 10.7% | [6] 4%

OC1CC2C3CCC(C3)C2C1O (stereo not given)
inactive: [1] -11.8% | [2] -6.35% | [3] -10.4% | [4] -7.45% | [5] 9.55% | [6] -2.95%

O=C1CCC(c2ccccc2)(C2CCN(Cc3ccc(F)cc3)CC2)C(=O)N1 (stereo not given)
inactive: [1] -8.55% | [2] 4.85% | [3] -5.85% | [4] -14.8% | [5] 3.45% | [6] 4.8%

COc1cccc(OC(=O)Nc2ccccc2)c1
inactive: [1] 2.6% | [2] -10.6% | [3] -9.85% | [4] -41.3% | [5] -20.6% | [6] 3.25%

Cc1ccc(S(=O)(=O)Nc2ccc(S(C)(=O)=O)cc2)cc1
inactive: [1] 2.4% | [2] -4.2% | [3] -5.6% | [4] -36.4% | [5] 3.85% | [6] 3.3%

Cc1cc(=O)[nH]c(/N=C(/N)N(C)C)n1
inactive: [1] 4.15% | [2] -10.8% | [3] 3% | [4] 11.4% | [5] 8.2% | [6] 5.05%

O=c1[nH]cnc2oc(-c3ccccc3)nc12
inactive: [1] -0.3% | [2] -0.7% | [3] -6.35% | [4] -41.2% | [5] -15.8% | [6] 4.75%

CCCc1nc(CCC)nc(CCC)n1
inactive: [1] -13.8% | [2] -5.35% | [3] -10.2% | [4] -6.5% | [5] 5.55% | [6] -14.7%

CCN(CC)C(=O)CCC1CCCCC1
inactive: [1] -35% | [2] -18.9% | [3] -11.9% | [4] -39.3% | [5] -14.1% | [6] -23.5%

CCOc1ccc(NC(=O)CCCCCCCCC(=O)Nc2ccc(OCC)cc2)cc1
inactive: [1] 6.8% | [2] 3.2% | [3] -11.8% | [4] -1.9% | [5] -4.8% | [6] 19.8%

CCOC1CSc2ccccc2C(c2ccccc2)=N1 (stereo not given)
inactive: [1] 9.9% | [2] -1.4% | [3] 0.25% | [4] 10.6% | [5] 14.7% | [6] 6.75%

O=C(NNC(=O)c1cccc2ccccc12)c1cccc(Cl)c1
inactive: [1] 3.5% | [2] -41.5% | [3] -6.9% | [4] 4.05% | [5] -4.05% | [6] -13.9%

O=C(O)c1cc(=O)c2ccccc2[nH]1
inactive: [1] 4.45% | [2] 8.4% | [3] 1.35% | [4] 6.5% | [5] 8.2% | [6] 17.9%

Cc1ccc(CCCC(=O)O)cc1C
inactive: [1] -21.6% | [2] 2.65% | [3] -7.05% | [4] 10.6% | [5] -44.2% | [6] -13.8%

CCCCCCCCCCCCN(CC(O)C(O)C(OC1OC(CO)C(O)C(O)C1O)C(O)CO)C(=O)CCCCCCCCCCC (stereo not given)
inactive: [1] -2.7% | [2] -19.2% | [3] 17.7% | [4] 0.4% | [5] 4.3% | [6] -50.5%
